The results in this text go back to PubChem BioAssay AID651919 (Sanford-Burnham Center for Chemical Genomics, 2012).

Several values for one entry are separate records, joined by “and”; a condition that tells them apart may be missing. Equal entries are not always repeated.

In the assay the target is C-X-C chemokine receptor type 6 (Homo sapiens) (UniProt O00574). In words: antagonism of CXCR6 versus CXCR5 signaling – cell-based, CHO-K1 PathHunter beta-arrestin, luminescence, set 4, selectivity assay for CXCR6 antagonist project, profiling panel (AID 651919). As to conditions: run 1, at 79 µM (top of the series).
C-X-C chemokine receptor type 6 (Homo sapiens), sequence (O00574 whole entry, looked up): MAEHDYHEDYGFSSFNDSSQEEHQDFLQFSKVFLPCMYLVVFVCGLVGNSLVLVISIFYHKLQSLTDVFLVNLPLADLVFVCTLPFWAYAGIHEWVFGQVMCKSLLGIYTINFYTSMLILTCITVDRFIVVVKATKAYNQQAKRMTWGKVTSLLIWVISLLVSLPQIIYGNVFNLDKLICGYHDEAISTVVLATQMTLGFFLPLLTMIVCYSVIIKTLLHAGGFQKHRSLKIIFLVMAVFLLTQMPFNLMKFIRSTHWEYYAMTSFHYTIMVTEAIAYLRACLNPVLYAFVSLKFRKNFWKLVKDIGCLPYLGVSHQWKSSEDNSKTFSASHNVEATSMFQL
As to `COc1cc(C(=O)NC2CC3CCCC(C2)N3CC(=O)Nc2ccc(F)cc2)cc(OC)c1OC` (centres undefined), the inhibition is 84.8%.

On to `COc1ccc(C(=O)NC2CC3CCCC(C2)N3CC(=O)Nc2ccccc2)cc1OC` (centres undefined), for which the inhibition came out at 33.7%.

For `COc1ccc(NC(=O)CN2C3CCCC2CC(NC(=O)c2ccc4c(c2)OCO4)C3)cc1` (centres undefined), the inhibition was -0.217%.

Turning to `COc1cccc(C(=O)NC2CC3CCCC(C2)N3CC(=O)Nc2ccccc2)c1` (centres undefined), the inhibition stood at 16.6%.

On to `COc1ccc(C(=O)NC2CC3CCCC(C2)N3CC(=O)Nc2ccc(Cl)cc2)cc1OC` (centres undefined), for which the inhibition was 9.09%.

With `COc1ccc(C(=O)NC2CC3CCCC(C2)N3CC(=O)Nc2ccc(Cl)cc2)cc1` (centres undefined), the inhibition is -4.29%.

Take `O=C(CN1C2CCCC1CC(NC(=O)c1ccc3c(c1)OCO3)C2)Nc1ccccc1` (centres undefined): the inhibition is 12.3%.

For `COc1cc(OC)cc(C(=O)NC2CC3CCCC(C2)N3CC(=O)Nc2ccc(Cl)cc2)c1` (centres undefined), the inhibition was 5.14%.

As to `COc1ccc(NC(=O)CN2C3CCCC2CC(NC(=O)c2ccc(OC)c(OC)c2)C3)cc1` (centres undefined), the inhibition came to 12.2%.

Turning to `COc1ccc(NC(=O)CN2C3CCCC2CC(NC(=O)c2ccc(OC)cc2)C3)cc1` (centres undefined), the inhibition was -3.32%.

Regarding `COc1cccc(C(=O)NC2CC3CCCC(C2)N3CC(=O)Nc2ccc(F)cc2)c1` (centres undefined), the inhibition was -1.02%.

As for `O=C(CN1C2CCCC1CC(NC(=O)c1ccccc1)C2)Nc1ccccc1` (centres undefined), the inhibition is 10.1%.

`COc1ccc(NC(=O)CN2C3CCCC2CC(NC(=O)c2cccc(OC)c2)C3)cc1` (centres undefined): the inhibition amounted to 0.669%.

With `O=C(CN1C2CCCC1CC(NC(=O)c1ccc3c(c1)OCO3)C2)Nc1ccc(F)cc1` (centres undefined), the inhibition was -0.62%.

With `COc1ccc(C(=O)NC2CC3CCCC(C2)N3CC(=O)Nc2ccc(F)cc2)cc1OC` (centres undefined), the inhibition was 15%.

Turning to `COc1cccc(C(=O)NC2CC3CCCC(C2)N3CC(=O)Nc2ccc(Cl)cc2)c1` (centres undefined), the inhibition came out at 1.72%.

As for `COc1cc(OC)cc(C(=O)NC2CC3CCCC(C2)N3CC(=O)Nc2ccc(F)cc2)c1` (centres undefined), the inhibition came out at 7.92%.

As for `COc1ccc(C(=O)NC2CC3CCCC(C2)N3CC(=O)Nc2ccc(C)cc2)cc1OC` (centres undefined), the inhibition came out at 23.5%.

In the case of `COc1ccc(C(=O)NC2CC3CCCC(C2)N3CC(=O)Nc2ccc(C)cc2)cc1` (centres undefined), the inhibition was determined as 13.2%.

For `COc1ccc(NC(=O)CN2C3CCCC2CC(NC(=O)c2cc(OC)cc(OC)c2)C3)cc1` (centres undefined), the inhibition worked out at 11.5%.

For `COc1ccc(CN2C3CCCC2CC(NC(=O)c2cc(OC)c(OC)c(OC)c2)C3)cc1` (centres undefined), the inhibition was found to be 57.9%.

As for `COc1cccc(C(=O)NC2CC3CCCC(C2)N3CC(=O)Nc2ccc(C)cc2)c1` (centres undefined), the inhibition was determined as 16.6%.

For `COc1cc(C(=O)NC2CC3CCCC(C2)N3CC(=O)Nc2ccc(Cl)cc2)cc(OC)c1OC` (centres undefined), the inhibition is 88.2%.

With `COc1ccc(C(=O)NC2CC3CCCC(C2)N3CC(=O)Nc2ccccc2)cc1` (centres undefined), the inhibition amounted to 0.75%.

Consider `COc1cc(OC)cc(C(=O)NC2CC3CCCC(C2)N3CC(=O)Nc2ccccc2)c1` (centres undefined), for which the inhibition came to 12.4%.

Turning to `Cc1ccc(NC(=O)CN2C3CCCC2CC(NC(=O)c2ccc4c(c2)OCO4)C3)cc1` (centres undefined), the inhibition was determined as 11.9%.

Consider `COc1ccc(NC(=O)CN2C3CCCC2CC(NC(=O)c2cc(OC)c(OC)c(OC)c2)C3)cc1` (centres undefined), for which the inhibition stood at 66.4%.

For the molecule `O=C(CN1C2CCCC1CC(NC(=O)c1ccc3c(c1)OCO3)C2)Nc1ccc(Cl)cc1` (centres undefined), the inhibition worked out at 3.65%.

On to `COc1cc(C(=O)NC2CC3CCCC(C2)N3CC(=O)Nc2ccccc2)cc(OC)c1OC` (centres undefined), for which the inhibition was 96.3% and 90.5%.

With `COc1ccc(C(=O)NC2CC3CCCC(C2)N3CC(=O)Nc2ccc(F)cc2)cc1` (centres undefined), the inhibition was -4.57%.

On to `COc1cc(C(=O)NC2CC3CCCC(C2)N3CC(=O)Nc2ccc(C)cc2)cc(OC)c1OC` (centres undefined), for which the inhibition turned out to be 79%.

Take `COc1cc(C(=O)NC2CC3CCCC(C2)N3CC(=O)Nc2ccccc2Cl)cc(OC)c1OC` (centres undefined): the inhibition is 99.8% and 101%.

`COc1cc(OC)cc(C(=O)NC2CC3CCCC(C2)N3CC(=O)Nc2ccc(C)cc2)c1` (centres undefined): the inhibition was 10.9%.

Take `COc1ccccc1NC(=O)CN1C2CCCC1CC(NC(=O)c1cc(OC)c(OC)c(OC)c1)C2` (centres undefined): the inhibition came to 97.4%.

What is called inhibition is the drop in the measured response relative to a control, in per cent.
